# Yeast superoxide = yeast age-related superoxide inhibition as caloric restriction mimetic | actives 0.18% (n = 330,000) | S. cerevisiae aged cells, superoxide DHE fluorescence; active compounds read low | AID 2690 | superoxide response (% of plate mean), % at 10 µM;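 active means superoxide response under a set limit, about three screen SD below normal, cut at about 65% in these data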;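 further: yeast aged for seven days with compound at 30 °C before DHE staining; 100% = average MFI of all compound-treated wells on the plate with controls excluded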
# UBC13 polyUb = inhibitors of human UBC13 polyubiquitin chain formation; P61088; TR-FRET; inhibition, % at 20 µM; actives 0.47% (n = 330,000); AID 485273; in the data active means inhibition above about 45%, passing the limit was not always enough
# Target sequence (P61088 whole entry, looked up): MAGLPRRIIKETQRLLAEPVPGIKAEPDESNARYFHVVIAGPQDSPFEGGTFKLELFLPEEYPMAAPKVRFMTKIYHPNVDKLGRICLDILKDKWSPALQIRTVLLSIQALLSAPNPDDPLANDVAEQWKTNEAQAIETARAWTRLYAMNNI
# NALP1 inh = NALP1 inhibition | S. cerevisiae NALP1/ASC/caspase-1 growth, X-gal OD620, 72 h | inhibition, % at 10 µM | actives 0.61% (n = 280,000) | AID 2071; in the data active means inhibition mostly above about 24%, no sharp cut-off; inactive means mostly below about 32%
# dFosB activator = activators of mouse delta FosB homodimer | purified delta FosB, TAMRA-CDK5 oligo fluorescence polarization; percent of positive-control signal above neutral wells | activation, % at 25 µM | actives 0.99% (n = 340,000) | AID 493131;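 active means mean activation above about 17%, with every replicate also reaching it, limit read from the data, passing the limit was not always enough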
# Target sequence (P13346 whole entry, looked up): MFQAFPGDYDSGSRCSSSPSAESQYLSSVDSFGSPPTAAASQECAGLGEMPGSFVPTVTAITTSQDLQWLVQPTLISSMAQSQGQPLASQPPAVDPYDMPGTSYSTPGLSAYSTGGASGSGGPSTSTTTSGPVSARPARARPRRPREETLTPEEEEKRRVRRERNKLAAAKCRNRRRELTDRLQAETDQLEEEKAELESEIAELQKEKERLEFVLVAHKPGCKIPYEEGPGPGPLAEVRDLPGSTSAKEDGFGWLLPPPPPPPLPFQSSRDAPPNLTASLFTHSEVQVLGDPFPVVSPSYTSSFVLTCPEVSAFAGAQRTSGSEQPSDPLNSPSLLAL
# GRIN3A LBD mod = NR3A (human) ligand-binding domain modulation; AID 1259313; Tm shift relative to glycine control, % at 25 µM; actives 2.5% (n = 340,000); NR3A LBD differential scanning fluorimetry, Tm shift; 0% = protein alone, 100% = glycine-bound protein;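 active means melting temperature shift of at least 10% of the positive control shift, at one fixed dose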
# Superoxide pick = yeast aging superoxide inhibition, cherry pick confirmation; S. cerevisiae aging, superoxide DHE fluorescence; active compounds read low; shares compounds with Yeast superoxide; superoxide response (% of plate), % at 10 µM; actives 1% (n = 850); AID 434994;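 active means superoxide signal below 65% of the plate average of sample wells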;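 further: cells aged with compound for 7 days at 30 degrees C before staining; 100% equals mean DHE fluorescence of all compound wells on the plate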
# DHE fluor count = counter-screen for compounds affecting DHE oxidation and fluorescence in yeast; 850 tested, under 10 active; shares compounds with Yeast superoxide; AID 435000; fluorescence response, % at 10 µM; S. cerevisiae BY4741, flow cytometry; active compounds read low;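 active means fluorescence response below 15%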;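 further: percent of the mean fluorescence averaged over all compound wells on the plate; lower means stronger quenching of DHE signal or ROS scavenging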
# The depositor's hits bear a star; . = not tested or not shown. Only some compounds are listed: those with a hit (about 4.3% of all), similar ones and a draw of the others.
SMILES,Yeast superoxide,UBC13 polyUb,NALP1 inh,dFosB activator,GRIN3A LBD mod,Superoxide pick,DHE fluor count
C[C@@H]1C(=O)O[C@H]2CC34[C@H]5C[C@@H](C(C)(C)C)[C@]36[C@@H](OC(=O)[C@@H]6O)O[C@@]4(C(=O)O5)[C@]21O (some centres not stated),97.0,-10.9,.,0.3,2.8,.,.
CCCCC(CCC(=O)NNC(=O)Cc1ccccc1)C(=O)O (configuration not stated),94.8,-10.9,7.8,-4.7,-1.6,.,.
O=C(N/N=C/c1ccco1)c1[nH]ncc1Br,61.2*,-1.0,8.8,-3.0,.,95.9,93.5
CCOc1cc(C(=O)Nn2cnnc2)cc(OCC)c1OCC,97.9,2.4,-4.7,0.5,-2.0,.,.
COc1ccc(OC)c(NC(=O)c2cn(C)c(=O)c3cc(OC)c(OC)cc23)c1,93.7,-3.4,.,5.0,0.2,.,.
COc1cccc(/C=N/NC(=O)c2[nH]c(C)c(C(=O)N/N=C/c3cccc(OC)c3O)c2C)c1O,63.1*,-5.8,11.7,3.1,8.6,88.1,94.3
Cc1nn(-c2nnc(NCc3ccccc3)nn2)c(C)c1Br,63.4*,-8.1,22.6,0.5,-0.2,84.7,92.3
COC(=O)c1ccc(C(=O)OC)c(=O)[nH]1,87.1,3.2,11.6,0.7,-6.6,.,.
COc1ccccc1N1CCN(S(=O)(=O)c2cn(C)cn2)CC1,65.2*,-4.6,28.9,-6.3,-2.6,92.9,103.2
COc1cccc(NC(=O)CN2CCN(CC(=O)Nc3ccc(F)cc3)CC2)c1,61.1*,-0.2,25.7,-0.6,1.9,112.6,105.1
Cc1ccc(OCC(=O)N2CCOCC2)cc1C,90.6,7.8,27.6,-7.0,-4.1,.,.
Cc1ccccc1C1C(C#N)=C(N)N(N(C)C)C2=C1C(=O)CC(C)(C)C2 (configuration not stated),100.4,0.1,14.2,-4.3,-0.2,.,.
O=C(O)c1cnc2ccccc2n1,64.3*,-10.6,10.3,-1.5,-1.6,70.6,94.4
c1cc2c(cc1CN1CCN(C3CCCCCC3)CC1)OCO2,43.7*,-0.7,10.3,-3.5,2.5,95.0,92.9
CC1(C)Cc2ccccc2C2=NNC(=O)C2=N1,56.2*,-53.3,-11.6,-6.0,1.2,89.1,87.3
CCOc1ccc2nc(NCCCNS(=O)(=O)c3ccc(F)cc3)c(C#N)cc2c1,123.0,-5.9,.,-0.1,-15.4,.,.
Cc1ccc(NC(=O)CN2C(=O)NC(C)(CC(C)C)C2=O)c(Br)c1 (configuration not stated),82.2,1.5,.,-6.1,2.0,.,.
Cc1nc2ccccc2c(=O)n1CCN1CCOCC1,98.0,-5.4,13.8,0.2,0.1,.,.
COc1ccc(/C=N/NC(=O)c2cccnc2)cc1,54.3*,-3.8,34.3,-2.4,-1.0,95.2,99.3
CC(=O)Nc1ccc(N(C(=O)c2ccco2)C(C(=O)NC2CCCC2)c2ccncc2)cc1 (configuration not stated),129.3,6.2,9.7,1.0,1.3,.,.
CCCCn1c(N)c(N(CCC(C)C)C(=O)COC(=O)c2ccc3ccccc3c2)c(=O)[nH]c1=O,.,-9.7,.,5.6,-6.2,.,.
COc1cccc(-c2nnc(SCC(=O)Nc3ccc(OC)c(OC)c3)n2N)c1,104.4,-17.9,-2.8,-5.8,-4.6,110.7,99.2
COc1ccc2nc(SC(C)C(=O)NC3CCCC3)[nH]c2c1 (configuration not stated),.,4.5,.,-6.9,.,.,.
COc1ccc(NC(=O)CNC(=O)CC23CC4CC(CC(C4)C2)C3)c(OC)c1,.,5.5,.,-7.1,4.0,.,.
O=C1c2cccc3cccc(c23)C(=O)N1OS(=O)(=O)c1ccc(Cl)cc1,97.8,17.7,18.0,-6.3,-4.0,.,.
SMILES,Yeast superoxide,UBC13 polyUb,NALP1 inh,dFosB activator,GRIN3A LBD mod,Superoxide pick,DHE fluor count
CC(=O)OCCN(Cc1ccccc1)Cc1ccc2c(c1)OCO2,64.4*,-2.7,7.2,-3.8,-2.6,116.2,111.0
O=C(Nc1ccc(S(=O)(=O)NC2=NCCCCC2)cc1)c1ccc(Cl)c([N+](=O)[O-])c1,97.0,11.1,.,-9.0,-3.0,.,.
CSc1ccc(/C=C(\C#N)C(=O)NC2CCCCC2)cc1,60.1*,2.5,24.1,3.6,-4.6,101.8,90.8
COC(=O)C(CO)NC(=O)C(C)NC(=O)CNC(=O)OCc1ccccc1 (configuration not stated),112.2,-4.2,-0.1,2.7,-2.0,.,.
Cc1csc2c(N(C)CCO)ncnc12,87.2,-0.7,34.2,-5.5,-0.4,.,.
O=C(O)c1ccc(NS(=O)(=O)c2cc(Cl)ccc2Cl)cc1,104.8,-9.7,0.1,-2.1,-0.6,113.9,118.5

# Bioassay records as filed in PubChem.
